Each molecule was assayed against Focal adhesion kinase 1 (Homo sapiens) (UniProt Q05397) (assay: small-molecule microarray binders of FAK, primary screen, biochemical, 635/667 nm fluorescence, BSA, DTT (AID 1130;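 note: composite of spot emission at 667 nm and signal to noise over triplicate slides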)). Conditions: PTK2 binding, 635 nm fluorescence, higher = more signal.
Focal adhesion kinase 1 (Homo sapiens), sequence (Q05397 whole entry, looked up): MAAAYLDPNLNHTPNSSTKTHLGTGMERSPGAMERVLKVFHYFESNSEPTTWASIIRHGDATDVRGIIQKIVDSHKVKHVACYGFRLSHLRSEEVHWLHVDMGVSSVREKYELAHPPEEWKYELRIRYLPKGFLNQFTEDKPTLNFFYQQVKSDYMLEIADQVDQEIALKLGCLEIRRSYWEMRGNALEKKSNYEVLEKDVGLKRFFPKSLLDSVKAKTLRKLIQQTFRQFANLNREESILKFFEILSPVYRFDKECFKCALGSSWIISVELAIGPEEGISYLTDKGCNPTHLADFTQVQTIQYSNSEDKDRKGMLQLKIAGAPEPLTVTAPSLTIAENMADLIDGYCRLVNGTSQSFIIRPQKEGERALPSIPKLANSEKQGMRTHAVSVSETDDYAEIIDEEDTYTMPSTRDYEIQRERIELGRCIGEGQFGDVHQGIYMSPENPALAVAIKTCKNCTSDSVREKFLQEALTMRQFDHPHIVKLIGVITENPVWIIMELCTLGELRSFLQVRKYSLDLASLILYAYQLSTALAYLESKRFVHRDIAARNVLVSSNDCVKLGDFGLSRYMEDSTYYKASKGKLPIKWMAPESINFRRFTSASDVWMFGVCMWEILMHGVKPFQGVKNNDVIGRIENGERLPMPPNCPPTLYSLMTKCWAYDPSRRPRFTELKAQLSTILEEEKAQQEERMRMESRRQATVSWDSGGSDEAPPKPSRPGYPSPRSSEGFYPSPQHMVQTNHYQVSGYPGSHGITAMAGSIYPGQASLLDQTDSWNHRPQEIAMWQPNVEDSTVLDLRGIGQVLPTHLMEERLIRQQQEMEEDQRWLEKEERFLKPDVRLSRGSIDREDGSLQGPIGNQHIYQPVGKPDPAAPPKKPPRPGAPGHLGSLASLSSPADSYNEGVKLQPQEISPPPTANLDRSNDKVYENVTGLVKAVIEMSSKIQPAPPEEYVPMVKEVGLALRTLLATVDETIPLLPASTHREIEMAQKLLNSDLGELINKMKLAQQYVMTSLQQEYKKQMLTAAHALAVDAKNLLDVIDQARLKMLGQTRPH

| SMILES | composite z-score |
| --- | --- |
| CC(=O)C[C@H](O)[C@@H](NC(=O)OC(C)(C)C)C(C)C | -0.352 |
| CO[C@H]1O[C@H](CO)[C@@H](OC(=O)Nc2ccc(C#N)cc2)[C@H](OC(=O)c2cc3ccccc3[nH]2)[C@H]1OC(=O)c1cc2ccccc2[nH]1 | 0.831 |
| CO[C@@H]1COC(=O)[C@@H]2CCCN2C(=O)[C@@H](C)COC(=O)[C@H](COCc2ccccc2)NC(=O)CC=C[C@H]1C | 0.0252 |
| COc1ccc(O[C@H]2C=C[C@@H](c3ccccc3)O[C@@H]2COC(=O)CCC(C)=NO[C@H](C)c2cn([C@@H]3COC[C@H]3O)nn2)cc1 | 0.149 |
| CC(CCC(=O)OC[C@H]1O[C@H](C#Cc2ccccc2)C=C[C@@H]1Oc1ccc(C)cc1)=NO[C@@H](C)c1cn([C@H](CO)Cc2ccccc2)nn1 | 0.0915 |
| CO[C@H]1COC(=O)[C@H](C)COC(=O)CC=C[C@@H](C)[C@H](OC)COC(=O)CC=C[C@@H]1C | -0.117 |
| CCc1cccc(NC(=O)O[C@H]2[C@H](OC(=O)Nc3ccc4c(c3)OCO4)[C@@H](OC(=O)Nc3ccc4c(c3)OCO4)[C@@H](OC)O[C@@H]2CO)c1 | -0.106 |
| CCOC(=O)C[C@H]1[C@H](OC(=O)c2cc3ccccc3oc2=O)[C@@H](NC(=O)c2ccc3ccccc3n2)c2cc(OCCCO)ccc2N1C(=O)c1ccccc1 | 0.513 |
| CCN1C(=O)[C@H]2[C@H]3[C@H](O)[C@H](O)CC(=NOCC=C(C)CCC=C(C)C)[C@H]3CC[C@H]2C1=O | 0.123 |
| O=C1[C@H]2[C@H]3[C@H](O)[C@H](O)CC(=NOCc4ccccc4)[C@@H]3CC[C@H]2C(=O)N1C1CCCCC1 | 0.179 |
| CC(C)=CCCC(C)=CCON=C1[C@H]2CCn3c(=O)n(Cc4cc5c(cc4Cl)OCO5)c(=O)n3[C@H]2[C@H](O)[C@@H]2O[C@H]12 | 0.138 |
| CCCNC(=O)OC[C@H]1O[C@H](CCON=C[C@@H](OC)[C@H](C)C=CCC(=O)OC)C=C[C@@H]1Oc1ccc(OC)cc1 | -0.0322 |
| COC(=O)[C@H](C)NC(=O)[C@@H](C)CO | 0.48 |
| C=CCOC(=O)[C@H]1[C@@H]2C(=O)O[C@@H](c3ccccc3)[C@@H](c3ccccc3)N2[C@@H](c2ccc(OCCOC(=O)[C@H]3C[C@H]4C(=O)N5CCC[C@H]5C(=O)N4[C@H]3c3cccc(OCCO)c3)cc2)[C@]12C(=O)Nc1ccc(I)cc12 | -0.259 |
| CCCCC(=C=CC[C@H](O)c1ccccc1OCCO)C[C@H](O)COCc1ccccc1 | 0.329 |
| COc1ccc(-c2ccc3c(n2)CCCN3CC(O)CN2CCCc3nc(C)c(C)cc32)cc1 (configuration not stated) | 0.351 |
| C[C@H]1Cc2c(-c3ccccc3)nc3c(c2CO1)CN(CCOc1ccccc1)CC3 | 0.269 |

Reference: PubChem BioAssay
